Data from PubChem BioAssay AID485297 (National Center for Advancing Translational Sciences (NCATS), 2010).
In all, about 320,000 compounds went through this assay and about 9,100 (2.8%) were called active. Inconclusive results (about 3%) are left out. Calls follow the shape of the dose curve; as a rule, active = well fitted activation curve with a large enough effect; inconclusive = small, poorly fitted or top-dose-only effect; inactive = no such curve, though single readings can be large or run the other way. What follows is part of a selection rich in actives, with near analogues and random picks from the rest.

Experiment: qHTS Assay for Rab9 Promoter Activators; also: nearly all actives have a fitted effect of over 60% in size; as to activation, negative = inhibition: % of control where 0% means no effect
Settings: Huh7 Rab9 promoter-luciferase reporter, luminescence, 24 h; series mostly up to 9.22 µM; activation, negative = inhibition: at the top concentration
Method in brief: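 Cells were plated at 1500 per well in reduced-serum medium with 10% FBS and left 2 h. Compound in DMSO was then added for 24 h at 37 °C. Reporter signal was read by luminescence after 10 min with luciferase detection reagent.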
Potency is read from the fitted curve at half-maximal effect.

activation, negative = inhibition, inactive:
CCOC(=O)c1c(C)[nH]c(C(=O)NCCN2CCOCC2)c1C -1.3%
O=C(COC(=O)c1ccccn1)NNC(=O)c1ccc([N+](=O)[O-])cc1 -4.35%
COCCN(C(=O)CC1CCCCC1)c1c(N)n(CC(C)C)c(=O)[nH]c1=O 0.171%
COc1ccc2oc(=O)c(C(=O)N3CCCc4ccccc43)cc2c1 -2.67%
O=C(COC(=O)CNC(=O)c1ccccc1F)NCC(F)(F)F -1.45%
COc1ccc2oc(=O)c(C(=O)N3CCCC3)cc2c1 -2%
O=C(O)c1cc(S(=O)(=O)Nc2ccc3cn[nH]c3c2)ccc1Br 0.286%
CC(OC(=O)Cc1ccc(F)cc1)C(=O)N1CCc2ccccc21 (stereo not drawn) 1.57%
CCCCN(C(=O)c1ccc2ccccc2c1)c1c(N)n(CCCC)c(=O)[nH]c1=O -2.5%
O=S(=O)(NC1CC1)c1ccc(Cl)cc1 1.98%
CN(C)S(=O)(=O)c1ccc(C(=O)NCC2(N3CCOCC3)CCCCC2)cc1 0.588%
CCn1ccnc1CN(C)C(=O)c1ccc2nc(Cc3ccc(OC)cc3)oc2c1 0.954%
COc1cc(/C=N\Nc2ccc([N+](=O)[O-])cn2)ccc1OCC(=O)O -1.14%
C=CCSc1ccc(S(=O)(=O)N2CCN(C)CC2)cn1 -0.521%
CC(=O)Nc1ccc(NC(=O)CSc2nnc(C3CC3)n2-c2ccccc2)cc1 -4.66%
CCCNC(=O)CCc1c(C)nc2c(c(C)nn2-c2ccc(C)cc2)c1C -3.89%
O=C(Nc1nnc(-c2ccc(F)cc2)s1)c1c(F)cccc1Cl 0.179%
O=C(COC(=O)c1cc(S(=O)(=O)N2CCOCC2)ccc1Cl)NCCc1ccccc1 19.9%
Cc1cc(Cl)c2oc(C(=O)N3CCC(O)(c4ccccc4)CC3)c(C)c2c1 2.32%
COc1ccc(CN2CCN(C(=O)c3cc(C4CC4)nn3-c3ccccc3)CC2)cc1F 15.7%
CN(C)CCCN(C(=O)c1ccc(S(=O)(=O)N2CCCCCC2)cc1)c1nc2ccc(Br)cc2s1 -1.22%
Cn1c(CN2CCOCC2)nc2cc(NC(=O)c3ccc(Cl)cc3)ccc21 -19.2%
CC(C)CN(Cc1c(O)ccc2c(=O)c(-c3ccccc3)coc12)CC(C)C 0.55%
Cc1ccc2cc(/C=N/NC(=O)[C@@H]3CCCN3)c(Cl)nc2c1 -0.292%
CC(=O)Nc1ccc(S(=O)(=O)Nc2nc(-c3ccc(C(C)(C)C)cc3)cs2)cc1 -2.13%
CCOC(=O)/C(C#N)=C/c1ccc(N2CCN(Cc3ccccc3)CC2)cc1 -0.0089%
O=C(Nc1ccc(S(=O)(=O)N2CCCCC2)cc1)C1CCN(C(=O)c2ccc(F)cc2)CC1 -6.42%
COc1ccc(-c2nc3ccccc3c(=O)n2CCc2ccc(O)cc2)cc1 -5.76%
COc1ccc(-c2c(-c3cc(OC)cc(OC)c3)n(C)c3ccc(-c4ccn[nH]4)cc23)cc1 -4.63%
COC(=O)c1ccc(-c2c(-c3ccccc3)ncc3cc(OC)c(OC)cc23)cc1 1.03%
CC1(C)CC(=O)C=C(c2ccc3ncccc3c2)C1 -3.31%
COc1ccccc1OCC(=O)OCc1cc(-c2ccco2)on1 1.46%
CC(C(=O)N1CCc2ccccc21)N(C)CC(=O)Nc1ccc(F)cc1 (stereo not drawn) -0.555%
COc1cccc(C2=CC(=O)C[C@H](c3ccc(OC)c(OC)c3)C2)c1 0.14%
CCOC(=O)c1cc(C(C)C)sc1NC(=O)COC(=O)c1nccnc1N -5.34%
CC(Sc1ncnc2c1cnn2-c1ccccc1)C(=O)Nc1ccc(N2CCOCC2)cc1 (stereo not drawn) 0.146%
COc1ccccc1N1CCN(C(=O)Cn2nnc(-c3cccs3)n2)CC1 -2.68%
CCC(C)C(N=C1NS(=O)(=O)c2ccccc21)C(=O)N1CCC(C)CC1 (stereo not drawn) 3.36%
Cc1ccc(C)c(NC(=O)CN(C)C(=O)c2ccc3ncsc3c2)c1 1.46%
CCc1cccc(C)c1NC(=O)COC(=O)CC1CCCC1 0.691%
NS(=O)(=O)c1ccc2nc(NC(=O)CS(=O)(=O)c3ccc(F)cc3)sc2c1 7.22%
Cc1ccccc1NC(=O)C1CCN(C(=O)NC2CCCCC2)CC1 -3.27%
O=S(=O)(NCc1ccccc1Br)c1ccccc1Br -5.13%
O=S(=O)(Nc1ccc(-n2cnnn2)cc1)c1ccc(Cl)cc1 2.76%
COc1ccc(C(=O)NC2CCN(C(=S)Nc3ccccc3)CC2)cc1 3.06%
Cc1nc(C)c(-c2csc(NCCc3ccccc3)n2)s1 -3.17%
CCN(CC(=O)NCc1cccs1)C(=O)/C=C/c1ccc(C)cc1 2.1%
O=C(Nc1ccc(Br)cc1)C1CCC(=O)N1Cc1ccccc1Cl (stereo not drawn) -2.51%
COc1cccc(-c2nc(CS(=O)CC(=O)NCc3ccc(F)cc3)c(C)o2)c1 (stereo not drawn) -0.564%
C[C@H](NC(=O)c1ccccc1Cl)C(=O)OCC(=O)N1CCN(c2ccccc2)CC1 2.66%
CCC(C)N1C(=O)S/C(=C/c2ccc(Sc3nc4ccccc4[nH]3)o2)C1=O (stereo not drawn) 1.73%
CC(C)(Oc1ccc(Cl)cc1)C(=O)OCC(=O)NCCc1ccc(S(N)(=O)=O)cc1 -3.15%
COc1ccc(C(=O)NCc2ccc(C)cc2)cc1S(=O)(=O)N1CCCC1 13%
Cc1ccc(-n2nc3ccc(NC(=O)/C=C/c4ccco4)cc3n2)cc1C 15.4%
COCCn1c(C)cc(C(=O)CSc2nnc(C3CC3)n2C2CC2)c1C 13.8%
CCOC(=O)C1CCN(C(=O)c2cccc(S(=O)(=O)N(CC)c3ccccc3)c2)CC1 -4.21%
O=C(Nc1ccccc1)N1CCC(C(=O)N2CCN(Cc3ccccc3)CC2)CC1 7.55%
Cc1nc(N2CCCCC2)sc1C=O -3.8%
CC(C)c1ccc(NC(=O)COC(=O)c2ccc(CN3CCCC3=O)cc2)cc1 -6.29%
CC(=O)Nc1ccc(NC(=S)NC(=O)/C=C/c2ccccc2)cc1 0.0543%
CCCc1cc(C(=O)Nc2ccc(C(=O)OC)cc2)cs1 24.7%
Cc1ccc(Oc2cnn(-c3ccccc3)c(=O)c2Br)cc1 0.736%
COc1ccc(N2C(=O)CC(Nc3ccc(F)cc3)C2=O)c([N+](=O)[O-])c1 (stereo not drawn) 7.65%
CC(=O)Nc1ccc(S(=O)(=O)Nc2cccc(NC(=O)C(C)(C)C)c2)cc1 -4.58%
CCOC(=O)c1sc(N)c(C#N)c1COC(=O)C1=COCCO1 0.625%
CCN(c1ccccc1)S(=O)(=O)c1cc(C(=O)NCc2ccccn2)ccc1C -6.3%
COc1cc(OC)cc(C(=O)NNC(=O)CCOc2ccccc2OC)c1 -1.58%
O=C(c1cc(-c2ccc(O)cc2)on1)N1CCCc2ccccc21 17%
Clc1ccc(-n2nnnc2-c2cnc(-c3ccccn3)nc2-c2cccs2)cc1 0.51%
COC(=O)c1cc(-c2cccs2)nc2ccccc12 -3.27% [at 1.84 µM]
COc1ccccc1OCC(=O)Nc1c2c(nn1-c1ccc(F)cc1)CS(=O)(=O)C2 4.13%
O=c1c2ccccc2c(-c2ccc(F)cc2)nn1-c1ccc(C(F)(F)F)cc1 0.147%
CCCN(CC(=O)NC(=O)NC1CCCCC1)CC(=O)Nc1cc(Cl)ccc1Cl 1.65%
COC(=O)C1=CO[C@@H](O[C@@H]2O[C@H](CO)[C@@H](O)[C@H](O)[C@H]2O)C2C1C[C@H](O)[C@@H]2C (stereo partly drawn) -1.85%
Nc1c(C(=O)OCC(=O)Nc2ccc(OC(F)F)cc2)[nH]c(=O)[nH]c1=O 0.105%
CCN(CC(=O)Nc1c(F)cccc1F)C(=O)c1ccc(-c2ccccc2)cc1 6.76%
CCN(CC)S(=O)(=O)c1ccc(CNC(=O)CN2C(=O)NC3(CCc4ccccc43)C2=O)cc1 (stereo not drawn) -4.71%
CCC(C)N(C(=O)CSc1ncnc2c1cnn2-c1ccccc1)C1CCS(=O)(=O)C1 (stereo not drawn) -2.26%
CCN(C(=O)CSc1nc(N)cc(=O)[nH]1)C1CCS(=O)(=O)C1 (stereo not drawn) -1.42%
CNS(=O)(=O)c1ccc(C(=O)NCC(=O)NCCc2ccc3c(c2)OCCO3)cc1 -3.12%
Cc1ccc(NC(=O)CN2CCC(C(N)=O)CC2)cc1[N+](=O)[O-] 18.2%
CC(=O)NC(c1cccs1)c1cc(Br)c2cccnc2c1O (stereo not drawn) -37.8%
Cc1ncc(CO)c(/C=N/NC(=O)c2cccc(S(=O)(=O)N3CCCC3)c2)c1O -4.79%
COc1cccc(C(=O)NCCSc2ccc(Br)cc2)c1 -5.78%
CC(=O)c1ccc2c(c1)OCCOCCOc1ccc(C(C)=O)cc1OCCOCCO2 0.828%
CCC(=O)Nc1ccc(C(=O)NNC(=O)c2ccc(Cl)cc2)cc1 -2.77%
CCC(C(=O)N1CCN(S(=O)(=O)c2sc(C(=O)O)c(C)c2C(=O)O)CC1)c1ccccc1 (stereo not drawn) -2.11%
CCN(CC)S(=O)(=O)c1ccc2[nH]c(=O)cc(C(=O)N(C)C3CCS(=O)(=O)C3)c2c1 (stereo not drawn) 10.2%
COc1ccc(C)cc1NC(=O)c1cc(-c2ccccc2)nc2c1cnn2C(C)C 0.172%

Potency, active:
FC(F)(F)Oc1ccc(-c2cn3cccnc3n2)cc1 2510 nM
O=C(NC1CCCCC1)c1ccc(-c2ccc(Cl)cc2)o1 2820 nM
Cc1ccc(-c2nc3ccccc3[nH]2)cc1N 1410 nM
Cn1c(-c2ccc(F)cc2)cc2onc(-c3ccccc3Cl)c2c1=O 891 nM
COc1ccc2c(c1OC)C(=O)c1ccccc1C2=O 3980 nM
Cc1c(C(=O)Nc2ccccn2)oc2ccc(Br)cc12 3550 nM
O=C(Cc1cccs1)NCc1cccc(C(F)(F)F)c1 2510 nM
COc1ccc(-c2csc(-c3cccs3)n2)cc1OC 1780 nM
COc1ccc(-c2csc(Cc3nc(O)cs3)n2)cc1 1000 nM
Cc1ccc(Nc2nc(-c3ccc(O)cc3O)cs2)nc1 1410 nM
Clc1cccc(Cl)c1Cn1nnc(-c2cccs2)n1 2820 nM
C/C(=N\Nc1ncc(Cl)cc1Cl)c1cccs1 1260 nM
C/C(=N\Nc1nc2ccccc2[nH]1)c1cccs1 1000 nM
O=c1c(-c2ccccc2)coc2cc(O)ccc12 2820 nM
Cc1ccc(NC(=O)c2sccc2C)cc1[N+](=O)[O-] 1780 nM
Cc1ccsc1C(=O)N/N=C/c1ccc([N+](=O)[O-])cc1 3550 nM
CCOC(=O)/C(C#N)=C/c1ccc(N2CCCCC2)cc1 3160 nM
CCc1ccc(NC(=O)N2CCc3ccccc3C2)cc1 2240 nM
COCc1nnc(NC(=O)c2ccc3c(c2)OCO3)s1 2820 nM
